An excerpt weighted towards active compounds, which were near 7.9% of everything screened.
HT1080 IDH1KD tx = kills HT-1080 cells with IDH1 knockdown; 2% of 360,000 active; AID 686971; HT-1080 IDH1 knockdown viability, ATP luminescence, 48 h; Potency, µM (top dose mostly 46.1 µM), for inactives: top-dose activity, negative = toxicity, actives largely listed as cytotoxic;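 further: 0% = DMSO wells and -100% = cell-free medium wells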
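IDH1KD HT-1080 cells, 750/well, RPMI + 5% FBS; compound pinned after 2 h settling; 48 h, 37 °C; CellTiter-Glo luminescence; % activity normalised to DMSO and no-cell wells; curves fitted, classed by r2 and efficacy.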
SW480 rerep = inducers of DNA re-replication in SW480 colon cancer cells | SW480 DNA re-replication, Hoechst DNA content imaging, 48 h | 1.8% of 340,000 active | Potency, µM (doses to about 46.1 µM), inactives show at the top dose re-replication activation, most hits filed as activators; further: % of control where 0% means no effect; nearly all actives have a fitted effect of over 55% in size
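Image-based DNA-content assay: after two days of treatment, nuclei were labelled with the DNA dye Hoechst and imaged, and hits were compounds raising the count of nuclei showing high fluorescence intensity.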
KB-3-1 cytotox = KB-3-1 parental cell cytotoxicity. KB-3-1 viability, CellTiter-Glo ATP luminescence, 72 h. 1.4% of 400,000 active. AID 1347075. Potency, µM (titrated, usually from 46.1 µM), actives largely listed as cytotoxic; further: on the % scale 0 is the no-effect control and ±100 the full control effect; nearly all actives have a fitted effect of over 60% in size
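72 h, 37 °C compound treatment of KB-3-1 parental cells; CellTiter-Glo added, 10 min, luminescence read. Data corrected against DMSO-only plates and normalized before curve fitting.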
HT1080-NT tox = kills 2HG-producing HT-1080-NT fibrosarcoma cells; HT-1080-NT fibrosarcoma viability, CellTiter-Glo ATP luminescence, 48 h; Potency, µM (highest dose often 46.1 µM), for the others: at the highest dose activity, negative = less viability, most hits filed as cytotoxic; 1.6% of 360,000 active; AID 686970;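 further: NT is the 2HG producing partner of a matched IDH1 knockdown line; 0% = DMSO-treated cells and -100% = media-only wells without cells; nearly all actives have a fitted effect of over 55% in size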
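Luminescent CellTiter-Glo readout after 48 hours of compound exposure at 37 degrees C defined viability of HT-1080-NT cells. Activity was normalized to DMSO wells and cell-free media wells; concentration-response curves were fitted and assigned curve classes.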
KB-V1 cytotox = KB-V1 MDR subline cytotoxicity; KB-V1 MDR cells viability, CellTiter-Glo, 72 h; Potency, µM (top dose mostly 46.1 µM), actives largely listed as cytotoxic; 3.4% of 400,000 active; AID 1347076; further: on the % scale 0 is the no-effect control and ±100 the full control effect; nearly all actives have a fitted effect of over 60% in size
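KB-V1 cells (P-gp-expressing MDR subline of KB-3-1) in phenol-red-free DMEM with 10% FBS were exposed to library compounds over a concentration series for 72 h at 37 degrees C. Viability read by CellTiter-Glo luminescence; concentration-effect curves fitted after normalization.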
MCF10A rereplic = DNA re-replication induction in MCF 10a cells; MCF 10A DNA re-replication, Hoechst nuclear intensity, 48 h; Potency, µM (highest dose often 46.1 µM), without a hit: top-dose activity, positive = re-replication, usual class: activators; 2.9% of 350,000 active; further: % of control where 0% means no effect; nearly all actives have a fitted effect of over 50% in size
An asterisk follows results filed as active; i = inactive; ? = inconclusive; . = no result shown; [ ] = another dose, or the depositor's remark. The call rests on the fitted dose curve; in most records, active means well fitted curve in the direction sought with a large enough effect; inconclusive means small, poorly fitted or top-dose-only effect, or another doubt; inactive means no such curve, though single readings can be large; an effect the other way counts as inactive or inconclusive. Potency means the concentration at half of the fitted maximal effect.

SMILES | HT1080 IDH1KD tx | SW480 rerep | KB-3-1 cytotox | HT1080-NT tox | KB-V1 cytotox | MCF10A rereplic
Cc1cc(=O)[nH]c(SCC(=O)N2CCCC2)n1 | 19% | -5% | i | 10% | i | 0%
C=C(C)COc1ccc2c(CC)cc(=O)oc2c1C | -8% | -4% | ? | -1% | 21µM* | 12%
CC1CC(C)CN(S(=O)(=O)c2ccc(C(=O)Nc3nnc(C4CC4)o3)cc2)C1 (configuration not stated) | -6% | 17% | ? | -18% | 5.2µM* | 18%
Cc1c(C(=O)NN)nn(-c2ccc(F)cc2)c(=O)c1C#N | -16% | -6% | i | -14% | i | -1%
COc1cccc(/C=N/Nc2snc(SC)c2C#N)c1O | ? | 5% | 13µM* | ? | 16µM* | 6%
COC(=O)C(Cc1ccc(O)cc1)NC(=O)CCOc1ccc(OC)cc1 (configuration not stated) | 2% | -8% | i | 8% | i | 6%
Cc1[nH]c2ccccc2c1C(=O)COC(=O)C1CC(=O)N(Cc2ccccc2)C1 (configuration not stated) | 3% | -1% | i | 3% | i | 0%
CC(=O)/C=C/c1ccc2ccccc2n1 | ? | 9.2µM* | i | ? | i | 15µM*
CC1(C(=O)NS(=O)(=O)Cc2ccccc2C(F)(F)F)CCN1C(=O)C/C=C/c1ccccc1 (configuration not stated) | 2% | . | i | 9% | i | .
Cn1c(=O)c2ccccc2n2c(CCl)nnc12 | ? | 16µM* | ? | ? | ? | ?
Cc1ccc(C)c(CN2C(=O)c3ccccc3S(=O)c3ccc(C(=O)N4CCN(c5ccccn5)CC4)cc32)c1 (configuration not stated) | -12% | 20% | 10µM* | ? | ? | ?
CCOc1ccc(-n2c(=O)c3c4c(sc3n(CC(=O)NC(C)CC)c2=O)CCCC4)cc1 (configuration not stated) | . | . | i | . | ? | .
COc1ccccc1C1CCN(C(=O)c2ccccc2)CC1 | 4% | -6% | i | 4% | i | ?
CS(=O)(=O)Nc1ccc(-c2ccc(/C=C3\SC(N)=NC3=O)o2)cc1 | -2% | 14% | i | 12% | i | 23µM*
CCCNC(=O)c1c(O)c2cccc3c2n(c1=O)CCC3 | 4% | -21% | i | -2% | i | 0%
Cc1ccc(/C=N/NC(=O)CSc2nnc(-c3ccc(Cl)cc3)n2-c2ccc(Cl)cc2)o1 | ? | ? | ? | 18µM* | ? | 94%
O=C(CCc1ccccc1)Nc1ccc(Cl)cn1 | 2.9µM* | 6.5µM* | 5.8µM* | 5.8µM* | ? | 5.8µM*
CCc1cccc(NS(=O)(=O)c2cc(-c3cnc(C)o3)ccc2OC)c1 | . | . | i | . | i | .
Cc1ccc(-c2noc(CCC(=O)Nc3ccccc3C)n2)cc1 | -27% | -1% | i | ? | 16µM* | 36%
CCN(CC)c1ccc(C(=O)N2CCC(c3c[nH]c4ccccc34)(c3c[nH]c4ccccc34)CC2)cc1 | . | . | i | . | i | .
COc1cc(C(=O)N/N=C/c2sccc2C)cc(OC)c1OC | 0.26µM* | 1.2µM* | 0.65µM* | 0.52µM* | ? | ?
CCOC(=O)C1C(=O)OC(C)(C)C1C(C)C(=O)c1ccc(C)cc1C (configuration not stated) | -11% | -1% | i | -2% | i | -4%
CCOC(=O)c1c(NC(=O)COC(=O)c2cnccn2)sc(C)c1C | 15% | -1% | i | 12% | i | 18%
CC1(C(=O)NS(=O)(=O)c2ccc(C#N)cc2)CCN1C(=O)c1cccc2ccccc12 (configuration not stated) | 19% | . | i | 9% | i | .
COC(=O)C1=CN(c2ccc(F)cc2)C(N)=C(C#N)C1c1ccccc1 (configuration not stated) | ? | . | ? | -27% | ? | .
SMILES | HT1080 IDH1KD tx | SW480 rerep | KB-3-1 cytotox | HT1080-NT tox | KB-V1 cytotox | MCF10A rereplic
CC(C(=O)Nc1ccccc1)N1CCN(c2ccccn2)CC1 (configuration not stated) | 0% | 6% | i | 4% | i | -16%
CN(C)C(CNC(=O)c1ccc(C(=O)c2ccccc2)cc1)c1ccccc1 (configuration not stated) | -17% | 71% | i | -28% | i | ?
CCn1cnc2c1c(=O)n(Cc1cccc(Br)c1)c(=O)n2Cc1ccccc1 | -26% | 3% | ? | ? | 18µM* | 13%
Cc1cc(Nc2ccc(F)cc2)n2c(nc3ccccc32)c1C#N | . | . | i | . | i | .
FC(F)(F)C(F)(F)C(F)(F)c1nc2ccccc2[nH]1 | . | . | i | . | i | .
Nc1nc(Nc2ccccc2)nc(NCc2ccco2)c1[N+](=O)[O-] | -9% | -5% | i | -5% | 16µM* | ?
O=[N+]([O-])c1ccc2nc(NS(=O)(=O)c3ccc(F)cc3)sc2c1 | -3% | ? | ? | -2% | ? | 7.3µM*
COc1ccc(OC)c(C2C(C(=O)c3cc4ccccc4o3)=C(O)C(=O)N2c2cc(C)on2)c1 (configuration not stated) | 10% | 2% | ? | 12% | 3.7µM* | 8%
COc1ccc2c(Cn3cnc4cc([N+](=O)[O-])ccc4c3=O)cc(=O)oc2c1 | 2.6µM* | 5.8µM* | 4.6µM* | 3.7µM* | 4.6µM* | 9.2µM*
COc1ccc(C(=O)NNC(=S)NC(=O)c2ccc(OC)cc2)cc1 | ? | 0% | ? | ? | i | ?
CCOC(=O)C1=C(COC(=O)c2cc(S(=O)(=O)N(C)C)ccc2C)NC(=O)NC1C (configuration not stated) | -1% | -2% | i | -3% | 23µM* | 1%
CCN1C=C(Cc2ccccc2C)C2=C(C1)C(c1ccccc1C)C(C#N)=C(N)O2 (configuration not stated) | ? | ? | ? | ? | 21µM* | ?
